ROMK mod: human ROMK K+ channel modulation, primary screen | P48048 | Tet-inducible ROMK, thallium flux fluorescence; actives lie on both sides | B-score at 10 µM | actives 2% (n = 130,000) | AID 1918;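 active = signal ratio slope over the read window, or its plate-corrected B-score, at least 3 SD from the plate mean, either direction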;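 note: B-score of the F/F0 ratio slope over 7 to 12 s after thallium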
Lmaj promast: reduces viability of Leishmania major promastigotes. resazurin fluorescence viability. actives 9% (n = 200,000). inhibition, % at 10 µM; in the data active = inhibition above about 50%;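 note: promastigotes grown with compound for 44 hours at 28 °C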
HCT116 PTEN-null: suppresses growth of cells with PTEN deletion. HCT116 PTEN-null viability, CellTiter-Glo, 60 h; stronger effect = lower value. viability, % at 10 µM. actives 1.2% (n = 140,000). AID 827;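 active = viability at or below a set limit, 4 SD under the median of all tested compounds, cut at about 3.7% in these data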;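 note: PTEN knockout HCT116 line with beta catenin targeted HCT116 as companion control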
p97 ATPase inh: blocks human p97 ATPase activity; P55072; recombinant p97 ATPase, Kinase-Glo ATP luminescence, 3 h; actives 0.42% (n = 220,000); inhibition, % at 8 µM; AID 1481; in the data active = inhibition above about 15%;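 note: 0% = DMSO vehicle and 100% = wells lacking enzyme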
Target sequence (P55072 whole entry, looked up): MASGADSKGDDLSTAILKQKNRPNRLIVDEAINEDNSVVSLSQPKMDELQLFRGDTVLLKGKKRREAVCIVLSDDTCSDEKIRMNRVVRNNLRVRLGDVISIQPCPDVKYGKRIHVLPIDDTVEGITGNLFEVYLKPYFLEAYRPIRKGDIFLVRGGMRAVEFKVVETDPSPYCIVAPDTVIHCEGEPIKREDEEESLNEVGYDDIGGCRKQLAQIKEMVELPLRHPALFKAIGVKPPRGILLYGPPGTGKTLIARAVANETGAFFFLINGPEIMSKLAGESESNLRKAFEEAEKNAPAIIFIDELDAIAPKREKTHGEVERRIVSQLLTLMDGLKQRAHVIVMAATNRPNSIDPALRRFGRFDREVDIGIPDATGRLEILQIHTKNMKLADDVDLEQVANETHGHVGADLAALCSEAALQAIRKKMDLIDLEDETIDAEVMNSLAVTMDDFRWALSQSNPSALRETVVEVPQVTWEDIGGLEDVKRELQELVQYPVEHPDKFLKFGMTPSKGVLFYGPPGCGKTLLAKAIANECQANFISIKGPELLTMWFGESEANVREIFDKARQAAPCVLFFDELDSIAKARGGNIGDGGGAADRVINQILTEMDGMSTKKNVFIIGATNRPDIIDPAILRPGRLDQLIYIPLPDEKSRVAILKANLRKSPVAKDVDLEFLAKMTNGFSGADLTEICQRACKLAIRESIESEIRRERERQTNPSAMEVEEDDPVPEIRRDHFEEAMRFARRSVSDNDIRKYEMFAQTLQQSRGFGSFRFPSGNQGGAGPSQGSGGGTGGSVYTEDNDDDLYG
bCat KO growth: beta-catenin-lacking colon tumor cell growth suppression. viability, % at 10 µM. HCT116 beta-catenin knockout viability, CellTiter-Glo, 60 h; stronger effect = lower value. actives 1.5% (n = 140,000);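 active = viability at or under a set limit, the compound median less 4 SD, cut at about 6% in these data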;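 note: 0% = Hyamine 1622 control at 20 µM and 100% = untreated cell control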
Insulin prom inh: TRM-6 insulin promoter activity inhibition | actives 0.9% (n = 130,000) | AID 1273 | TRM-6 cells (human fetal islet line), insulin promoter-eGFP reporter, imaging; reporter expression induced with tamoxifen | inhibition, % at 2 µM;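 active = inhibition above the mean plus 3 SD, with well images judged a real hit on visual review, cut at about 60% in these data, passing the limit was not always enough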
* hit, by the source's call; x = no result given. Only some compounds are listed: those with a hit (about 10% of all), similar ones and a draw of the others.

SMILES	ROMK mod	Lmaj promast	HCT116 PTEN-null	p97 ATPase inh	bCat KO growth	Insulin prom inh
COc1ccc(S(=O)(=O)N2CCCCC2)cc1NC(=O)c1ccc2c(c1)OCO2	0.45	78*	91	2	83	-32
Cc1cc(C)c2nc(NC(=O)c3ccc(OCC4CCCO4)cc3)sc2c1 (centres undefined)	1.3	73*	39	0	36	48
C/C(=N\NC(=O)c1ccc(NS(=O)(=O)c2cccs2)cc1)c1ccccc1	0.31	25	99	7	91	-2
COc1ccc(-c2oc(NC(=O)CSc3ncn[nH]3)c(C#N)c2-c2ccc(OC)cc2)cc1	x	7	34	1	26	54
CN(CC(=O)Nc1ccc(Cl)c(Cl)c1)C(=O)C12CC3CC(CC(C3)C1)C2	-0.6	92*	63	-8	62	-50
NC(=O)c1c(NC(=O)C2COc3ccccc3O2)sc2c1CCN(Cc1ccccc1)C2 (centres undefined)	-1.6	-5	x	6	x	-36
O=[N+]([O-])c1ccc2c(c1)N([O-])C1(CCCCC1)[N+]2=O	-1.9	x	x	6	x	x
COc1ccc(C(=O)N/N=C/c2cc3ccccc3[nH]c2=S)cc1	1.2	-14	56	3	47	46
COc1cc(C(=O)O/N=C2/C=CC(=O)C(C)=C2C)cc(OC)c1OC	-0.58	100*	2.5*	1	18	0
O=C(C1CCCN(S(=O)(=O)c2cccs2)C1)N1CCN(C2CCCCC2)CC1 (centres undefined)	x	83*	89	-1	94	x
Cc1sc(/C=C2\C(=O)ON=C2c2ccccc2)cc1Br	0.29	-8	94	1	66	43
CCOc1ccc(CN2CCN(Cc3[nH]c4ccccc4c3C)CC2CCO)cc1 (centres undefined)	-0.3	77*	x	-1	x	-52
COC(=O)c1c(O)cc(C(C)(C)C)n(-c2ccccc2)c1=O	0.29	-7	103	-2	101	2
COc1ccc(NC(=O)CCCn2c(=O)oc3ccccc32)cc1Cl	x	58*	101	5	106	33
CCOC(=O)C(C)Oc1ccc(C2NC(=O)NC(C)=C2C(=O)Nc2ccccc2C)cc1 (centres undefined)	x	0	106	-1	95	-8
CCN(CC)Cc1c(NC(=O)c2ccccc2)sc(C)c1C	x	21	x	5	x	20
CC(C)(C)NS(=O)(=O)c1cc(C(=O)Nc2sccc2C#N)ccc1Cl	-0.62	54*	86	-5	83	0
CC(C)Cc1nc2oc3c(Cl)ncnc3c2c2c1CCC2	x	24	0.8*	0	0.9*	-38
CCOC(=O)C(C)Oc1ccccc1C1NC(=O)NC(C)=C1C(=O)Nc1ccc(C)c(C)c1 (centres undefined)	x	76*	100	0	95	-4
CCN1CCN(c2nc3ccccc3nc2C(C#N)C(=O)OC2CCCCC2)CC1 (centres undefined)	x	85*	96	-4	80	8
O=S(=O)(NC1CCCCC1Oc1ccccc1)c1ccc(Cl)cc1 (centres undefined)	-0.42	75*	72	-4	77	-34
COc1ccc(C2=NOC(C(=O)Nc3cc(Br)ccc3O)C2)cc1OC (centres undefined)	x	8	96	0	100	74*
CS(=O)(=O)N1CCc2cc(-c3csc(NC(=O)C(c4ccccc4)c4ccccc4)n3)ccc21	0.85	94*	88	-2	94	28
Cc1cc(C)cc(NC(=O)CSc2nc3c(oc4ccccc43)c(=O)n2-c2ccccc2)c1	x	61*	95	10	89	0
Cn1c2c(c(=O)n(C)c1=O)C(C(F)(F)F)(C(F)(F)F)N=C(CCC1CCCCC1)N2	-0.062	90*	15	-1	17	-19
SMILES	ROMK mod	Lmaj promast	HCT116 PTEN-null	p97 ATPase inh	bCat KO growth	Insulin prom inh
COc1ccccc1/C=C/C(=O)c1cc(Br)ccc1OC(=O)c1ccco1	x	60*	x	-1	x	-16
CC1C(c2ccccc2)N(C)C(c2ccccc2)C(C)C1(O)C#Cc1ccccc1 (centres undefined)	x	69*	34	-4	39	10
COc1ccc(/C=C/CN2CCCC(C(=O)c3ccc(OC)c(F)c3)C2)cc1 (centres undefined)	-0.2	82*	x	5	x	x
Cc1cc(C)cc(OCC(=O)N/N=C/c2ccc([N+](=O)[O-])o2)c1	-1.6	96*	x	1	x	x
CCCCOc1ccc(C(O)(CC)CCN2CCOCC2)cc1 (centres undefined)	-0.36	83*	90	-6	87	29
COc1cccc(C2=NC(C)(C)NC(c3ccccc3O)C2)c1 (centres undefined)	x	97*	19	0	11	x
O=C(CCc1ccccc1)NNC(=S)NC(=O)c1ccc(Cl)cc1	1.9	-7	17	4	15	43
O=C(Nc1ccccc1O)c1ccc(NS(=O)(=O)c2cccc3cccnc23)cc1	x	-5	x	6	x	x
CC1CC(C)CN(C(=O)Cn2cc(C=O)c3ccccc32)C1 (centres undefined)	-0.065	5	x	-4	x	x
CCN(CC)c1ccc(CNCc2cccs2)cc1	0.017	32	x	7	x	x

Screening results deposited in PubChem BioAssay by several laboratories.
